In PubChem BioAssay (NCI) one finds growth data, which are given here for seven compounds.

Compounds without any hit were thinned out: in the full panel of roughly 83,000, 20% have a hit.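 A percent growth of 40 corresponds to 60% growth inhibition; 0 means no net growth; -100 means all cells died. Active threshold: below 10.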 Unmarked numbers belong to inactive results. The source made the active and inactive calls.

Some test systems named below: NCI-H23 lung; NCI-H226 lung; NCI-H322M lung; HOP-62 NSCLC; NCI-H460 lung; 786-0 renal; DU-145 prostate; MDA-MB-231 breast; SF-268 CNS; SNB-19 CNS; UACC-62 melanoma; SK-MEL-28 melanoma; SN12C renal; UO-31 renal; OVCAR-5 ovarian; OVCAR-3 ovarian; NCI/ADR-RES ovarian; MDA-MB-435 melanoma; MCF7 breast; KM12 colon.
Holding throughout (assay): NCI-60 one-dose screen, 48 h (100 = growth as untreated, 0 = no growth, -100 = all killed)
Conditions in all cases: 10 µM unless noted

For `C/C(=C\c1cc(C(F)(F)F)n(-c2ccc(N)cc2)n1)[C@@H]1C[C@@H]2O[C@]2(C)CCC[C@H](C)[C@H](O)[C@@H](C)C(=O)C(C)(C)[C@@H](O)CC(=O)O1`, the growth in the assay with NCI-H23 lung is 24.4%; in the assay on NCI-H226 lung, 38.9%; in the assay on NCI-H322M lung it was 22.2%; in the assay with HOP-62 NSCLC it was 19.2%; with NCI-H460 lung it was 3.04% (active); in the assay with 786-0 renal it was 8.49% (active). In addition, the growth in the assay with DU-145 prostate was -23.9% (active); in the assay with MDA-MB-231 breast, 0.97% (active); with SF-268 CNS it was 6.48% (active); with SNB-19 CNS, 21.1%; in the assay on UACC-62 melanoma it was 26.8%; in the assay on SK-MEL-28 melanoma, 39.1%. Moreover, the growth in the assay on SN12C renal is 23.1%; in the assay on UO-31 renal it was 26.6%; in the assay with OVCAR-5 ovarian, 14.7%; in the assay on OVCAR-3 ovarian it was -0.038% (active); in the assay on NCI/ADR-RES ovarian it was 7.67% (active); in the assay with MDA-MB-435 melanoma, -22.6% (active). Further, the growth in the assay on MCF7 breast is 7.93% (active); in the assay with KM12 colon it was 5.68% (active).
Consider `CCOC(=O)/C=C(\C)Nc1ccc(N/C(C)=C/C(=O)OCC)c2c1Oc1ccccc1O2`, for which the growth was 89.7% in the assay with NCI-H23 lung; 93.2% in the assay with NCI-H226 lung; 110% with NCI-H322M lung; 117% in the assay with HOP-62 NSCLC; 122% in the assay on NCI-H460 lung; 88.2% in the assay on 786-0 renal. For the same compound, the growth in the assay on DU-145 prostate was 110%; in the assay on MDA-MB-231 breast, 79%; in the assay with SF-268 CNS, 107%; in the assay on SNB-19 CNS it was 115%; with UACC-62 melanoma it was 92.3%; with SK-MEL-28 melanoma, 114%. Besides, the growth in the assay on SN12C renal was 96.8%; with OVCAR-5 ovarian, 106%; in the assay on OVCAR-3 ovarian, 92.6%; in the assay on NCI/ADR-RES ovarian, 99.5%; with MDA-MB-435 melanoma, 101%; in the assay with MCF7 breast, 93.7%. Moreover, in the assay with KM12 colon, the growth was 97.6%.
For the compound `COC(=O)C[Se]C(=O)c1ccccc1OC(C)=O`, the growth in the assay on NCI-H23 lung was 76.2%; in the assay with NCI-H226 lung, 56.3%; in the assay on NCI-H322M lung it was 77.5%; in the assay on HOP-62 NSCLC, 32.7%; with NCI-H460 lung, 76.5%; in the assay on 786-0 renal, 89.8%. The growth with DU-145 prostate was 61.8%; with MDA-MB-231 breast, 71.3%; with SF-268 CNS it was 72.3%; in the assay with SNB-19 CNS it was 83.9%; in the assay with UACC-62 melanoma, 77.8%; in the assay with SK-MEL-28 melanoma, 84.1%. In addition, the growth in the assay on SN12C renal was 93.2%; in the assay on UO-31 renal, 35.7%; with OVCAR-5 ovarian it was 38.6%; in the assay on OVCAR-3 ovarian, 84.5%; in the assay with NCI/ADR-RES ovarian, 24.2%; in the assay on MDA-MB-435 melanoma, 87.9%. Further, the growth is 65.5% in the assay with MCF7 breast and 22.1% in the assay with KM12 colon.
As to `Oc1ccc(O)c2c1C1(Cl)C(Cl)=C(Cl)C2(Cl)C1(Cl)Cl`, the growth in the assay with NCI-H23 lung was 59.3%; with NCI-H226 lung it was 59%; in the assay on NCI-H322M lung it was 33.1%; in the assay with HOP-62 NSCLC, 47.4%; in the assay with NCI-H460 lung it was 55.3%; with 786-0 renal it was 69.1%. The growth was 63.2% in the assay with DU-145 prostate; 41.3% with MDA-MB-231 breast; 44.7% with SF-268 CNS; 64.9% in the assay with SNB-19 CNS; 37.1% in the assay on UACC-62 melanoma; 67.9% with SK-MEL-28 melanoma. The growth is 56.4% in the assay with SN12C renal; 44.2% in the assay with UO-31 renal; 70.1% with OVCAR-5 ovarian; 40.4% in the assay with OVCAR-3 ovarian; 40.5% in the assay with NCI/ADR-RES ovarian; -3.33% (active) in the assay with MDA-MB-435 melanoma. Also, the growth with MCF7 breast was 38.9%; with KM12 colon, 34.6%.
Regarding `CCOCC1(CCc2ccccc2)C(=O)NC(=S)NC1=O`, the growth with NCI-H23 lung was 94%; in the assay with NCI-H226 lung it was 106%; with NCI-H322M lung it was 114%; in the assay on HOP-62 NSCLC it was 104%; in the assay on NCI-H460 lung, 113%; in the assay on 786-0 renal it was 102%. Further, the growth was 109% with DU-145 prostate; 100% in the assay with MDA-MB-231 breast; 102% with SF-268 CNS; 105% in the assay with SNB-19 CNS; 104% in the assay on UACC-62 melanoma; 117% in the assay on SK-MEL-28 melanoma. Besides, the growth in the assay with SN12C renal was 100%; in the assay on UO-31 renal, 84%; in the assay with OVCAR-5 ovarian, 107%; in the assay with OVCAR-3 ovarian it was 117%; with NCI/ADR-RES ovarian, 105%; in the assay with MDA-MB-435 melanoma, 108%. In addition, the growth in the assay on MCF7 breast is 103%; with KM12 colon it was 110%.
Turning to `O=C1NC2(CCNCC2)Nc2ccccc21`, the growth in the assay with NCI-H23 lung was 100%; in the assay with NCI-H226 lung, 97.7%; in the assay with NCI-H322M lung, 109%; in the assay with HOP-62 NSCLC, 96.6%; in the assay with NCI-H460 lung, 110%; in the assay on 786-0 renal, 107%. For the same compound, the growth in the assay with DU-145 prostate was 108%; in the assay with MDA-MB-231 breast, 120%; in the assay on SF-268 CNS, 106%; with SNB-19 CNS it was 96.2%; in the assay on UACC-62 melanoma, 96.1%; in the assay on SK-MEL-28 melanoma, 116%. Moreover, the growth in the assay with SN12C renal is 99.1%; in the assay with UO-31 renal it was 89.4%; with OVCAR-5 ovarian, 115%; in the assay with OVCAR-3 ovarian it was 108%; with NCI/ADR-RES ovarian it was 109%; with MDA-MB-435 melanoma, 104%. Moreover, the growth in the assay with MCF7 breast is 107%; in the assay with KM12 colon it was 105%.
For `CCCCCCCCCCOc1ccc(C(=O)Oc2ccc(CSP3(=O)OCC4OC(n5ccc(=O)[nH]c5=O)C(F)C4OP(=O)(O)OCC4OC(n5cnc6c(N)ncnc65)C(F)C4O3)cc2)cc1` (centres undefined), the growth in the assay with NCI-H23 lung was 103%; in the assay on NCI-H226 lung, 75.5%; with NCI-H322M lung, 84.8%; in the assay with HOP-62 NSCLC, 111%; in the assay with NCI-H460 lung, 108%; in the assay with 786-0 renal, 98.6%. Besides, the growth with DU-145 prostate was 106%; in the assay on MDA-MB-231 breast, 111%; in the assay with SF-268 CNS it was 104%; with SNB-19 CNS it was 103%; in the assay with UACC-62 melanoma, 111%; with SK-MEL-28 melanoma, 113%. Also, the growth with SN12C renal is 101%; in the assay with UO-31 renal, 98.5%; with OVCAR-5 ovarian, 116%; with OVCAR-3 ovarian, 97.6%; in the assay with NCI/ADR-RES ovarian, 105%; in the assay with MDA-MB-435 melanoma, 105%. Further, the growth with MCF7 breast was 95.5%; in the assay with KM12 colon, 103%.
